Source: PubChem BioAssay AID529 (NMMLSC, 2006)
The campaign covered roughly 24,000 compounds. About 50 (0.2%) were called active. Another 9% or so got no clear call; they are omitted. The list comes from a sample in which actives are over-represented; it also holds similar structures and randomly drawn compounds. Unmarked numbers belong to inactive results.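 Rule for the calls: active = inhibition above 50%; inconclusive = compound itself fluorescent, judged against control cell fluorescence; inactive = the rest.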

Molecular target: Integrin alpha-4 (Homo sapiens) (UniProt P13612)
Sequence (P13612 whole entry, looked up): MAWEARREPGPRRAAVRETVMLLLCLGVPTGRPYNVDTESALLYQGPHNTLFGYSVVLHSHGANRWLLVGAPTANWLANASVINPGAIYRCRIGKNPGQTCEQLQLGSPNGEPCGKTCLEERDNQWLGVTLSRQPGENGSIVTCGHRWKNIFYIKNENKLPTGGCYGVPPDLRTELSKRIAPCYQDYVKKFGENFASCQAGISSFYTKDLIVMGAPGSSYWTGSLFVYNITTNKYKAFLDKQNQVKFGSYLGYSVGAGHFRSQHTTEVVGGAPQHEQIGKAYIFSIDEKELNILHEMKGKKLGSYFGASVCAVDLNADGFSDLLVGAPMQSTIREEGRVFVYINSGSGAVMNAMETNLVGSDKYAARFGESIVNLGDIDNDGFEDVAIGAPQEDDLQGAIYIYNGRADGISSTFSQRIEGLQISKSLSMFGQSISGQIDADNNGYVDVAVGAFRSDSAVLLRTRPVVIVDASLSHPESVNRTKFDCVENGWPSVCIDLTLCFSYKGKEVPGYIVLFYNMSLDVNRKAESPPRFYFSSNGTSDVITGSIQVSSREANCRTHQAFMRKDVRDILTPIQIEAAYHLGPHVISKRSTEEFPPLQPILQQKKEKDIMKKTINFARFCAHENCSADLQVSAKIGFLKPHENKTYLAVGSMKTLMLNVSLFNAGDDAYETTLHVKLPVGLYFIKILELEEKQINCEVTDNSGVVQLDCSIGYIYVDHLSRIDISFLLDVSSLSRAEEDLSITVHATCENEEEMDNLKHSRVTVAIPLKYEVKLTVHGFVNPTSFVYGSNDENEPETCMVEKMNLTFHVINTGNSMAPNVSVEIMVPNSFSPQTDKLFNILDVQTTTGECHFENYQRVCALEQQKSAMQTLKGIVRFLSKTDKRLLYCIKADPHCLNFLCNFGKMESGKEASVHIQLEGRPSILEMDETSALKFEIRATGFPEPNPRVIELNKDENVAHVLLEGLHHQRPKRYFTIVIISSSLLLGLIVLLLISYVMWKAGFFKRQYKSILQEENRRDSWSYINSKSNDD
Experiment: blockers of LDV-FITC ligand binding on VLA-4 – Jurkat cells, Mn2+ activated, primary screen (AID 529);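 note: 0% = Mn2+ stimulated cells lacking compound and 100% = ligand binding without Mn2+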
Details: LDV-FITC binding with Mn2+, flow cytometry, active compounds read high, 100% = Mn2+-driven binding gain fully reversed, screened at 10 µM (by protocol)

SMILES | inhibition [%]
CCOc1ccc(N(CC(=O)OC)S(=O)(=O)c2c(C)noc2C)cc1 | 13
Cn1c(=O)[nH]c(=O)c2c1nc(NCCCn1ccnc1)n2Cc1cccc(Br)c1 | -22.5
CCOc1ccccc1NC(=O)c1cc(S(=O)(=O)N2CCC3(CC2)OCCO3)ccc1F | 8
Cc1ccc(NC(=O)CN(C)S(=O)(=O)c2cnc[nH]2)cc1C | 1
COc1ccc(NC(=O)c2c(SC)nsc2SC)cc1 | -23
CCCOc1ccc(C2c3c(oc4cc(C)c(C)cc4c3=O)C(=O)N2CCCN2CCOCC2)cc1 (configuration not stated) | 1
CC(=O)NC(C)c1nc2ccccc2n1Cc1ccccc1F (configuration not stated) | 1
CC(C)OCCCNC(=O)CNC(=O)c1cccs1 | 10
COc1ccc(S(=O)(=O)NC(CC(=O)NCc2ccccc2OC)c2ccco2)cc1 (configuration not stated) | 3
O=C(NCc1ccccn1)c1cnc2sccn2c1=O | -2
COc1cccc(NS(=O)(=O)c2ccc3[nH]cc(C(=O)NCCCOC(C)C)c(=O)c3c2)c1 | -26
Brc1cnc(N2CCCC2)nc1N1CCCCC1 | -21
CCN(CC)CCNC(=O)Cn1cnc2sc(C)c(S(=O)(=O)N3CCOCC3)c2c1=O | 0
CCOC(=O)N1CCN(C(=O)c2cn(C)c3ccc(S(=O)(=O)N4CCCC4)cc3c2=O)CC1 | -13
CC(NC(=O)COc1ccccc1)C(=O)NC1=NCCS1 (configuration not stated) | -18.5
CCC(C)(C(=O)NC1CCCC1)N(C(=O)CNC(C)=O)c1ccc(C)cc1 (configuration not stated) | -12
CCOc1ccc(C(=O)N(Cc2ccc(N(C)C)cc2)C2CCS(=O)(=O)C2)cc1 (configuration not stated) | -24.5
CCn1c(CSc2ncccn2)nnc1SCC(=O)N1c2ccccc2CC1C (configuration not stated) | 5.5
CCOc1ccc(NC(=O)N(CCC(C)C)C(C)c2ccco2)cc1 (configuration not stated) | -12
CCOC(=O)c1oc2ccccc2c1NC(=O)c1cccs1 | 17
CCCCOC(=O)Nc1nccs1 | 15.3

SMILES | inhibition [%]
Cc1nc(CNS(=O)(=O)c2cccnc2)cs1 | -1
CCOc1ccccc1NC(=O)C1CCC(CNc2c(N3CCOCC3)c(=O)c2=O)CC1 (configuration not stated) | 2
CCOC(=O)N1CCN(C(=O)CSc2nnc(-c3c[nH]c4ccccc34)n2CCOC)CC1 | 9
CCOC(=O)c1nnn(CC(=O)Nc2cccc(F)c2)c1C(=O)OCC | 13.7
COc1ccc(C2OC(=O)CC2C(=O)NC(C)C)cc1 (configuration not stated) | 6
O=C(O)C1CCN(S(=O)(=O)N2CCOCC2)CC1 | 0
CCOc1ccc(CCNC(=O)C2CCN(c3ccc(N4CCOCC4)nn3)CC2)cc1OCC | -6
O=C(CCCN1C(=O)C2C3C=CC(C3)C2C1=O)N1CCN(c2ccccc2)CC1 (configuration not stated) | 21
C=CCN(CC=C)C(=O)CN1C(=O)c2ccccc2C1=O | -1
Cc1ccccc1C(=O)NCCN=C1NS(=O)(=O)c2ccccc21 | -4
CSC1=NCCN1C(=O)c1ccc(S(=O)(=O)N2CCOCC2)cc1 | 1
O=C(CN1CCN(CC(=O)Nc2ccc3c(c2)OCO3)CC1)Nc1ccc(F)cc1 | 14
Cc1cc(=O)n2nc(N3CCCC3C(=O)NCCCN3CC(C)CC(C)C3)sc2n1 (configuration not stated) | -1
CCOC(=O)N1CCN(C(=O)c2cnc3n(c2=O)CCS3)CC1 | -8
Cc1cccc(N2CCN(S(=O)(=O)c3ccc4c(c3)c(=O)n(C)c(=O)n4C)CC2C)c1 (configuration not stated) | -4
COc1ccccc1C(=O)NCCn1cc(SCC(=O)NCc2ccco2)c2ccccc21 | -4
CCOc1c(OC)cc(C2C(C#N)=C(N)Oc3n[nH]c(-c4ccncc4)c32)cc1OC (configuration not stated) | -15
O=S(=O)(Nc1ccccn1)c1ccc(Oc2ccccc2)cc1 | -1.3
Clc1ccc(Cn2ncc3c(NCc4cccnc4)ncnc32)cc1 | -0.5
CCOC(=O)C1CCN(C(=O)CC2C(=O)N(Cc3ccccc3)C(C)c3nc4ccccc4n32)CC1 (configuration not stated) | 8
CN(C)S(=O)(=O)c1cccc(C(=O)Nc2cccnc2)c1 | -37.5
